Reference: PubChem BioAssay (NCI)
Compounds without any hit were thinned out: in the full panel of roughly 83,000, 20% have a hit.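 96-well plates, one dose, 48 hours. Percent growth reported; active if below 10.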 The source made the active and inactive calls.

Legend:
Assay in all cases: NCI-60 one-dose screen, 48 h (100 = growth as untreated, 0 = no growth, -100 = all killed)
Conditions in all cases: 10 µM unless noted
SK-MEL-2 melanoma = test system: SK-MEL-2 melanoma
EKVX NSCLC = test system: EKVX NSCLC
SN12C renal = test system: SN12C renal
UO-31 renal = test system: UO-31 renal
TK-10 renal = test system: TK-10 renal
CAKI-1 renal = test system: CAKI-1 renal
CCRF-CEM leukemia = test system: CCRF-CEM leukemia
MOLT-4 leukemia = test system: MOLT-4 leukemia
SR leukemia = test system: SR leukemia
RPMI-8226 leukemia = test system: RPMI-8226 leukemia
OVCAR-8 ovarian = test system: OVCAR-8 ovarian
OVCAR-5 ovarian = test system: OVCAR-5 ovarian
OVCAR-4 ovarian = test system: OVCAR-4 ovarian
SK-OV-3 ovarian = test system: SK-OV-3 ovarian
IGROV1 ovarian = test system: IGROV1 ovarian
OVCAR-3 ovarian = test system: OVCAR-3 ovarian
HS 578T breast = test system: HS 578T breast
NCI/ADR-RES ovarian = test system: NCI/ADR-RES ovarian
A498 renal = test system: A498 renal
ACHN renal = test system: ACHN renal

Measured: growth

Cc1cn(-c2cc(C(=O)Nc3cccc(C#Cc4cccc5[nH]nc(N)c45)c3)cc(C(F)(F)F)c2)cn1
inactive: EKVX NSCLC 68% | SN12C renal 62.3% | UO-31 renal 30.2% | TK-10 renal 58.5% | CAKI-1 renal 79.6% | CCRF-CEM leukemia 47.4% | MOLT-4 leukemia 36.5% | SR leukemia 49.9% | RPMI-8226 leukemia 20.1% | OVCAR-8 ovarian 48.8% | OVCAR-5 ovarian 44.2% | OVCAR-4 ovarian 38% | SK-OV-3 ovarian 72.6% | IGROV1 ovarian 25.5% | OVCAR-3 ovarian 77.7% | HS 578T breast 39.4% | NCI/ADR-RES ovarian 98.6%
active: SK-MEL-2 melanoma 5.21%

CN1CCN(CCCNc2nccc(-c3c(-c4ccc(F)c(O)c4)nc4sccn34)n2)S1(=O)=O
active: SK-MEL-2 melanoma -1.07%
inactive: EKVX NSCLC 106% | SN12C renal 85.1% | UO-31 renal 110% | TK-10 renal 133% | CAKI-1 renal 95.5% | A498 renal 134% | CCRF-CEM leukemia 76% | MOLT-4 leukemia 82.5% | SR leukemia 58.1% | RPMI-8226 leukemia 87.4% | OVCAR-8 ovarian 96.1% | OVCAR-5 ovarian 131% | OVCAR-4 ovarian 133% | SK-OV-3 ovarian 91.8% | IGROV1 ovarian 98.5% | OVCAR-3 ovarian 116% | HS 578T breast 97.2% | NCI/ADR-RES ovarian 99.5%

CS(=O)(=O)c1ccc(-c2cc(-c3nnc(SCC(=O)Nc4ccc(C(=O)/C=C/c5ccc(Cl)cc5)cc4)n3-c3ccccc3)c3ccccc3n2)cc1
inactive: SK-MEL-2 melanoma 107% | EKVX NSCLC 94% | SN12C renal 91.3% | UO-31 renal 72.5% | TK-10 renal 99.3% | CAKI-1 renal 86.2% | CCRF-CEM leukemia 99.6% | MOLT-4 leukemia 90.5% | SR leukemia 94.1% | RPMI-8226 leukemia 74.2% | OVCAR-8 ovarian 86.1% | OVCAR-5 ovarian 95.1% | OVCAR-4 ovarian 102% | SK-OV-3 ovarian 110% | IGROV1 ovarian 91.9% | OVCAR-3 ovarian 102% | HS 578T breast 89.5% | NCI/ADR-RES ovarian 94.6%

NNC(=O)/C(=C\c1ccc([N+](=O)[O-])cc1)CC(=O)c1ccc(Cl)c(Cl)c1
inactive: SK-MEL-2 melanoma 95.7% | EKVX NSCLC 69.5% | SN12C renal 88% | UO-31 renal 58.6% | TK-10 renal 97.5% | CAKI-1 renal 66.8% | CCRF-CEM leukemia 80.9% | MOLT-4 leukemia 61.4% | SR leukemia 86.7% | RPMI-8226 leukemia 91.7% | OVCAR-8 ovarian 90.9% | OVCAR-5 ovarian 87.8% | OVCAR-4 ovarian 80% | SK-OV-3 ovarian 99.9% | IGROV1 ovarian 70% | HS 578T breast 88.4%

C(=N\Nc1ncc(-c2cc3cc4c(cc3o2)OCO4)s1)/c1c[nH]c2ccccc12
active: EKVX NSCLC 5.32% | SN12C renal -12.3% | UO-31 renal -96.5% | CAKI-1 renal -43.3% | A498 renal -3.19% | CCRF-CEM leukemia 2.87% | MOLT-4 leukemia -23.8% | RPMI-8226 leukemia -22.4% | OVCAR-8 ovarian -12.1% | OVCAR-5 ovarian 9.56% | OVCAR-4 ovarian -12.9% | IGROV1 ovarian -43.8% | OVCAR-3 ovarian -44.4% | HS 578T breast -6.98%
inactive: SK-MEL-2 melanoma 51.3% | TK-10 renal 22.7% | NCI/ADR-RES ovarian 10.7%

O=C(CNCCO)Nc1ccc2ncnc(Nc3ccc(OCc4cccc(F)c4)c(Cl)c3)c2c1
inactive: SK-MEL-2 melanoma 98.2% | EKVX NSCLC 42.6% | SN12C renal 51.6% | UO-31 renal 50.1% | TK-10 renal 56% | A498 renal 69% | CCRF-CEM leukemia 80.4% | MOLT-4 leukemia 78.5% | SR leukemia 12.9% | RPMI-8226 leukemia 88.2% | OVCAR-8 ovarian 80.4% | OVCAR-5 ovarian 85.5% | OVCAR-4 ovarian 93.8% | SK-OV-3 ovarian 16.4% | IGROV1 ovarian 33.6% | OVCAR-3 ovarian 72.7% | HS 578T breast 103% | NCI/ADR-RES ovarian 90.1%

O=C(CN1CCOCC1)Nc1ccc2ncnc(Nc3ccc(Oc4cccc(F)c4)c(Cl)c3)c2c1
inactive: SK-MEL-2 melanoma 93.6% | EKVX NSCLC 29.8% | SN12C renal 48.9% | UO-31 renal 31.6% | TK-10 renal 39.5% | CAKI-1 renal 38.3% | A498 renal 63.2% | CCRF-CEM leukemia 82.3% | MOLT-4 leukemia 64.8% | SR leukemia 84.1% | RPMI-8226 leukemia 55.7% | OVCAR-8 ovarian 68.6% | OVCAR-5 ovarian 68.7% | OVCAR-4 ovarian 73.4% | SK-OV-3 ovarian 13.9% | IGROV1 ovarian 19.9% | HS 578T breast 86.6% | NCI/ADR-RES ovarian 60%

CCOC(=O)c1c(C)nc2c(c1N)C(=O)C(=O)N2Cc1ccc(C(F)(F)F)cc1
inactive: SK-MEL-2 melanoma 77% | EKVX NSCLC 79.5% | SN12C renal 74.1% | UO-31 renal 54.1% | TK-10 renal 107% | A498 renal 72.6% | CCRF-CEM leukemia 39.4% | MOLT-4 leukemia 60.1% | SR leukemia 23.3% | RPMI-8226 leukemia 27.2% | OVCAR-8 ovarian 63.3% | OVCAR-5 ovarian 91.7% | OVCAR-4 ovarian 69.3% | SK-OV-3 ovarian 82.9% | IGROV1 ovarian 62.5% | OVCAR-3 ovarian 18% | HS 578T breast 65.7% | NCI/ADR-RES ovarian 17.7%

CCCC/C(=N\N=C(N)N)c1ccc(F)cc1
active: SK-MEL-2 melanoma 1.07% | OVCAR-3 ovarian -11.4% | NCI/ADR-RES ovarian 7.48%
inactive: EKVX NSCLC 44.5% | SN12C renal 37.5% | UO-31 renal 45.3% | TK-10 renal 50.7% | CAKI-1 renal 29.5% | CCRF-CEM leukemia 26.3% | MOLT-4 leukemia 32.4% | RPMI-8226 leukemia 36% | OVCAR-8 ovarian 33.6% | OVCAR-4 ovarian 39.7% | SK-OV-3 ovarian 13.7% | IGROV1 ovarian 45% | HS 578T breast 26.1%

O=C1Nc2c(ccc(Cl)c2Cl)/C1=C/c1ccccn1
active: CAKI-1 renal -1.32%
inactive: SK-MEL-2 melanoma 104% | EKVX NSCLC 62.3% | SN12C renal 97% | UO-31 renal 73.3% | TK-10 renal 120% | A498 renal 110% | CCRF-CEM leukemia 23.2% | RPMI-8226 leukemia 107% | OVCAR-8 ovarian 81% | OVCAR-5 ovarian 85.1% | OVCAR-4 ovarian 76.5% | SK-OV-3 ovarian 94% | IGROV1 ovarian 73.1% | OVCAR-3 ovarian 84.6% | HS 578T breast 63.9% | NCI/ADR-RES ovarian 82.5%

CCc1nc(C)cn1C(=O)OCc1nc2nc(Cl)nc(N3CCOCC3)c2[nH]1
active: SK-MEL-2 melanoma -90.9% | SN12C renal -21.3% | UO-31 renal -100% | TK-10 renal -91.5% | CAKI-1 renal -80% | CCRF-CEM leukemia -5.27% | MOLT-4 leukemia 6.91% | SR leukemia -16.1% | RPMI-8226 leukemia -33.1% | OVCAR-8 ovarian -13.7% | OVCAR-5 ovarian -48.9% | OVCAR-4 ovarian -33.9% | IGROV1 ovarian -48.1% | OVCAR-3 ovarian -80.9% | HS 578T breast -6.6% | NCI/ADR-RES ovarian 2.83%
inactive: EKVX NSCLC 48.2% | A498 renal 22.1% | SK-OV-3 ovarian 70%

CC(C)CCSc1nc(NNC(N)=O)c(C#N)c(-c2ccccc2)n1
inactive: SK-MEL-2 melanoma 107% | EKVX NSCLC 99.9% | SN12C renal 95% | UO-31 renal 85.1% | TK-10 renal 105% | CAKI-1 renal 93.7% | A498 renal 105% | CCRF-CEM leukemia 100% | MOLT-4 leukemia 110% | SR leukemia 105% | RPMI-8226 leukemia 99.4% | OVCAR-8 ovarian 104% | OVCAR-5 ovarian 97.8% | OVCAR-4 ovarian 113% | SK-OV-3 ovarian 107% | IGROV1 ovarian 103% | OVCAR-3 ovarian 108% | HS 578T breast 112% | NCI/ADR-RES ovarian 102%

COc1ccc(C(=O)c2cc3c(N)c(C(=O)Nc4cccc(Cl)c4C)sc3nc2C)cc1
inactive: SK-MEL-2 melanoma 36.9% | SN12C renal 20.3% | UO-31 renal 21.7% | TK-10 renal 50.9% | ACHN renal 24.1% | CAKI-1 renal 15.6% | OVCAR-5 ovarian 40.9% | OVCAR-4 ovarian 39.2% | SK-OV-3 ovarian 25.9% | IGROV1 ovarian 24.8% | HS 578T breast 15%
active: A498 renal -12.4% | CCRF-CEM leukemia 5.42% | MOLT-4 leukemia 8.51% | SR leukemia -27.1% | RPMI-8226 leukemia 1.21% | OVCAR-8 ovarian 5.92% | OVCAR-3 ovarian -5.77% | NCI/ADR-RES ovarian 8.86%

CN(C)c1ccc(-c2c(C#N)c(N)n3nc(N)c(C#N)c3c2C#N)cc1
inactive: SK-MEL-2 melanoma 88.3% | SN12C renal 72.3% | UO-31 renal 75.5% | TK-10 renal 82.4% | ACHN renal 86.5% | A498 renal 106% | CCRF-CEM leukemia 94% | MOLT-4 leukemia 90% | SR leukemia 62.1% | RPMI-8226 leukemia 32.2% | OVCAR-8 ovarian 83.7% | OVCAR-5 ovarian 63.7% | OVCAR-4 ovarian 101% | SK-OV-3 ovarian 71.3% | IGROV1 ovarian 55.7% | OVCAR-3 ovarian 85.3% | HS 578T breast 93.2% | NCI/ADR-RES ovarian 90.4%

CC(=O)N1c2ccccc2NC2=C(C(=O)N(Cc3ccccc3)C2(C)C)C1c1ccco1 (stereo not drawn)
inactive: SK-MEL-2 melanoma 16.9% | SN12C renal 35.9% | UO-31 renal 52.5% | TK-10 renal 54.9% | ACHN renal 33.5% | CAKI-1 renal 43% | CCRF-CEM leukemia 24.1% | MOLT-4 leukemia 28.6% | SR leukemia 23.3% | RPMI-8226 leukemia 23.4% | OVCAR-8 ovarian 26.1% | OVCAR-5 ovarian 25.9% | OVCAR-4 ovarian 48.8% | SK-OV-3 ovarian 22.7% | IGROV1 ovarian 26.8% | HS 578T breast 10.7% | NCI/ADR-RES ovarian 82.9%
active: OVCAR-3 ovarian -7.66%

Cc1c2c(cc[n+]1Cc1ccc(F)cc1)c1ccc(OCc3cccc(F)c3)cc1n2Cc1cccc(F)c1
active: SK-MEL-2 melanoma -81.3% | SN12C renal -90.5% | TK-10 renal -27.8% | A498 renal -1.04% | CCRF-CEM leukemia -54.2% | MOLT-4 leukemia -62.4% | SR leukemia -48.7% | RPMI-8226 leukemia -33% | OVCAR-8 ovarian -81.6% | OVCAR-5 ovarian 4.86% | OVCAR-4 ovarian -80.8% | SK-OV-3 ovarian 2.43% | IGROV1 ovarian -67.4% | OVCAR-3 ovarian -98.5% | HS 578T breast -40.9%
inactive: UO-31 renal 53.9% | ACHN renal 32.2% | NCI/ADR-RES ovarian 85%

COc1cc2nc(-c3ccc(C(F)(F)F)cc3)cc(OCCCN3CCCCC3)c2cc1OC
inactive: SK-MEL-2 melanoma 61.4% | SN12C renal 45.7% | UO-31 renal 30.5% | TK-10 renal 105% | CCRF-CEM leukemia 42.4% | MOLT-4 leukemia 35.8% | RPMI-8226 leukemia 24.8% | OVCAR-8 ovarian 52.4% | OVCAR-5 ovarian 57.7% | OVCAR-4 ovarian 54.7% | SK-OV-3 ovarian 77.8% | IGROV1 ovarian 31.8% | OVCAR-3 ovarian 60.1% | HS 578T breast 59.1% | NCI/ADR-RES ovarian 49.7%
active: CAKI-1 renal 0.476% | SR leukemia 8.2%
